Values joined by “and” are separate entries in the source; they are usually repeats but may differ in a detail not shown here. Identical values can stand only once. Active and inactive are the calls of the source. Calls follow the shape of the dose curve; as a rule, active = well fitted inhibition curve with a large enough effect; inconclusive = small, poorly fitted or top-dose-only effect; inactive = flat fitted curve, though single readings scatter.

A short description of this assay: Quantitative high throughput screen for delayed death inhibitors of the malarial parasite plastid, 48 hour incubation. The conditions noted are these: P. falciparum in erythrocytes, luciferase growth. The source says:
NIH Molecular Libraries Probe Production Network [MLPCN] NIH Chemical Genomics Center [NCGC] MLPCN Grant: R21 NS059500 Assay Provider: David Fidock and Eric Ekland, Columbia University The goal of this screen is to discover new antimalarial compounds that act by inhibiting the development of the apicoplast in the malarial parasite Plasmodium falciparum. The biochemical processes that make this organelle essential for erythrocytic stage parasites are not well understood. However, antibiotics, such as azithromycin and tetracycline, which target the apicoplast translational machinery, have a potent antimalarial effect. […] We have developed a cell-based assay that measures parasite growth based on the expression of an integrated copy of a firefly luciferase reporter. To detect small molecules that cause this 'delayed death' phenotype, erythrocytes infected with the luciferase-expressing parasites were incubated with compounds for either one or two generations, corresponding to 48 and 96 hours, respectively. Compounds that inhibit parasite growth in the second generation, but not the first, should be enriched in antimalarials that target the apicoplast. Growth inhibition is detected by a decrease in luciferase activity
Four microliters of culture medium (RPMI 1640 with 0.5% w/v Albumax (GIBCO), 24 mM sodium bicarbonate and 10 ug/mL gentamycin) were dispensed by a Multi-drop Combi into white solid 1536-well plates (Grenier) and 23 nL compound was added by a pin tool. Four microliters of infected erythrocytes (2% hematocrit, 0.1% parasitemia final concentration) in culture medium were dispensed and the plates incubated for 48 hours at 37 C in 5% CO2. Two microliters of luciferase detection reagent was added and luminescence was detected by a ViewLux (PerkinElmer) reader
Consider `C[C@@H]1CN([C@@H](C)CO[Si](C)(C)C(C)(C)C)C(=O)c2cc(NC(=O)Nc3ccccc3)ccc2O[C@@H](C)CCCCO[C@H]1CN(C)S(=O)(=O)c1ccc(F)cc1`, for which the Potency is 1.1 nM (active).

`C[C@@H]1CCCCO[C@@H](CN(C)Cc2ccc(F)cc2)[C@H](C)CN([C@@H](C)CO)C(=O)c2cc(NC(=O)Nc3ccccc3)ccc2O1`: the Potency is 4000 nM (active).

Consider `C[C@@H]1CN([C@@H](C)CO)C(=O)c2cc(NC(=O)Nc3ccccc3)ccc2O[C@@H](C)CCCCO[C@H]1CN(C)S(=O)(=O)c1cccc(F)c1`, for which the Potency was 10 nM (active).

As to `C[C@@H]1CN([C@@H](C)COC(C)(C)C)C(=O)c2cc(NC(=O)Nc3ccccc3)ccc2O[C@@H](C)CCCCO[C@H]1CN(C)S(=O)(=O)c1ccc(F)cc1`, the Potency was 1.3 nM (active).

As to `C[C@@H]1CN(C)C(=O)c2cc(NC(=O)Nc3ccccc3)ccc2O[C@@H](C)CCCCO[C@@H]1CN(C)S(=O)(=O)c1ccc(F)cc1`, the Potency was 1260 nM (active).

With `C[C@@H]1CN([C@@H](C)COC(=O)c2ccccc2)C(=O)c2cc(NC(=O)Nc3ccccc3)ccc2O[C@@H](C)CCCCO[C@H]1CN(C)S(=O)(=O)c1ccc(F)cc1`, the Potency is 63.4 nM (active).

With `C[C@@H]1CN([C@@H](C)CN=[N+]=[N-])C(=O)c2cc(NC(=O)Nc3ccccc3)ccc2O[C@@H](C)CCCCO[C@H]1CN(C)S(=O)(=O)c1ccc(F)cc1`, the Potency is 3.6 nM (active).

Take `C=CCOC(=O)N(C)C[C@@H]1OCCCC[C@H](C)Oc2ccc(NC(=O)Nc3ccccc3)cc2C(=O)N([C@H](C)COC(=O)c2ccccc2)C[C@H]1C`: the Potency was 504 nM (active).

In the case of `C[C@@H]1CN([C@@H](C)CO)C(=O)c2cc(NC(=O)Nc3ccccc3)ccc2O[C@@H](C)CCCCO[C@H]1CN(C)S(=O)(=O)c1ccc(C(F)(F)F)cc1`, the Potency was 896 nM (active).

`Cc1noc(C)c1NC(=O)Nc1ccc2c(c1)C(=O)N(C(C)C)C[C@@H](C)[C@H](CN(C)S(=O)(=O)c1ccc(F)cc1)OCCCC[C@H](C)O2`: the Potency was 63.4 nM (active) and 1.59 µM (active).

For the molecule `C[C@@H]1CN([C@@H](C)CO)C(=O)c2cc(NC(=O)Nc3ccccc3)ccc2O[C@@H](C)CCCCO[C@H]1CN(C)S(=O)(=O)c1ccccc1F`, the Potency was 634 nM (active).

Take `C[C@@H]1CN([C@@H](C)CO)C(=O)c2cc(NC(=O)Nc3ccccc3)ccc2O[C@@H](C)CCCCO[C@H]1CN(C)Cc1ccc(C(F)(F)F)cc1`: the Potency was 1000 nM (active).

Regarding `C[C@@H]1CN(CCO)C(=O)c2cc(NC(=O)Nc3ccccc3)ccc2O[C@@H](C)CCCCO[C@H]1CN(C)S(=O)(=O)c1ccc(F)cc1`, the Potency was 179 nM (active).

In the case of `C[C@@H]1CN([C@@H](C)COC(=O)c2ccccc2)C(=O)c2cc(NC(=O)Nc3ccccc3)ccc2O[C@@H](C)CCCCO[C@H]1CN(C)C(=O)OC(C)(C)C`, the Potency is 400 nM (active).

In the case of `C[C@@H]1CCCCO[C@H](CN(C)C(=O)Nc2ccc(F)cc2)[C@H](C)CN([C@@H](C)CO)C(=O)c2cc(NS(=O)(=O)c3ccccc3)ccc2O1`, the Potency was 356 nM (active).

Take `C[C@@H]1CN([C@@H](C)CO)C(=O)c2cc(NC(=O)Nc3ccccc3)ccc2O[C@@H](C)CCCCO[C@H]1CN(C)C(=O)OC(C)(C)C`: the Potency is 565 nM (active).

As to `COc1ccc(COCCN2C[C@@H](C)[C@H](CN(C)S(=O)(=O)c3ccc(F)cc3)OCCCC[C@H](C)Oc3ccc(NC(=O)Nc4ccccc4)cc3C2=O)cc1`, the Potency was 100 nM (active).

For the molecule `C[C@@H]1CN([C@@H](C)COC(=O)C(C)(C)C)C(=O)c2cc(NC(=O)Nc3ccccc3)ccc2O[C@@H](C)CCCCO[C@H]1CN(C)S(=O)(=O)c1ccc(F)cc1`, the Potency is 11.3 nM (active).

For `C[C@@H]1CN([C@@H](C)CO)C(=O)c2cc(NC(=O)Nc3ccccc3)ccc2O[C@@H](C)C/C=C\CO[C@H]1CN(C)S(=O)(=O)c1ccc(F)cc1`, the Potency is 356 nM (active).

In the case of `CC(C)N1C[C@@H](C)[C@H](CN(C)S(=O)(=O)c2ccc(F)cc2)OCCCC[C@H](C)Oc2ccc(NC(=O)Nc3ccccc3)cc2C1=O`, the Potency is 17.9 nM (active).

Take `C[C@@H]1CN([C@@H](C)CO)C(=O)c2cc(NC(=O)Nc3ccccc3)ccc2O[C@@H](C)CCCCO[C@H]1CN(C)S(=O)(=O)c1cccnc1`: the Potency is 2830 nM (active).

For `C[C@@H]1CN([C@@H](C)CO)C(=O)c2cc(NC(=O)Nc3ccccc3)ccc2O[C@@H](C)C/C=C/CO[C@H]1CN(C)S(=O)(=O)c1ccc(F)cc1`, the Potency is 142 nM (active).

On to `C=CCOC(=O)N(C)C[C@@H]1OCCCC[C@H](C)Oc2ccc(NC(=O)Nc3ccccc3)cc2C(=O)N([C@@H](C)CO)C[C@H]1C`, for which the Potency is 356 nM (active).

Consider `C[C@@H]1CN([C@@H](C)CO)C(=O)c2cc(N)ccc2O[C@@H](C)CCCCO[C@H]1CN(C)S(=O)(=O)c1ccc(F)cc1`, for which the Potency is 159 nM (active).

Take `C[C@@H]1CN([C@H](C)CO[Si](C)(C)C(C)(C)C)C(=O)c2cc(NC(=O)Nc3ccccc3)ccc2O[C@@H](C)CCCCO[C@H]1CN(C)S(=O)(=O)c1ccc(F)cc1`: the Potency is 225 nM (active).

Regarding `CC(C)NC(=O)Nc1ccc2c(c1)C(=O)N([C@@H](C)CO)C[C@@H](C)[C@H](CN(C)S(=O)(=O)c1ccc(F)cc1)OCCCC[C@H](C)O2`, the Potency is 634 nM (active).

`COc1ccc(COC[C@H](C)N2C[C@@H](C)[C@H](CN(C)Cc3ccc(OC)cc3)OCCCC[C@H](C)Oc3ccc(NC(=O)Nc4ccccc4)cc3C2=O)cc1`: the Potency is 565 nM (active).

For the molecule `COCCOCOC[C@H](C)N1C[C@@H](C)[C@H](CN(C)S(=O)(=O)c2ccc(F)cc2)OCCCC[C@H](C)Oc2ccc(NC(=O)Nc3ccccc3)cc2C1=O`, the Potency is 11.3 nM (active).

Consider `C=CCOC(=O)N(C)C[C@H]1OCCCC[C@H](C)Oc2ccc(NC(=O)Nc3ccccc3)cc2C(=O)N([C@@H](C)CO[Si](C)(C)C(C)(C)C)C[C@H]1C`, for which the Potency is 283 nM (active).

For the molecule `COCOC[C@H](C)N1C[C@@H](C)[C@H](CN(C)S(=O)(=O)c2ccc(F)cc2)OCCCC[C@H](C)Oc2ccc(NC(=O)Nc3ccccc3)cc2C1=O`, the Potency is 10 nM (active).

Consider `Cc1noc(C)c1NC(=O)Nc1ccc2c(c1)C(=O)N([C@@H](C)CO)C[C@@H](C)[C@H](CN(C)S(=O)(=O)c1ccc(F)cc1)OCCCC[C@H](C)O2`, for which the Potency was 126 nM (active).

As for `C[C@@H]1CN([C@@H](C)CO)C(=O)c2cc(Nc3nc4ccccc4o3)ccc2O[C@@H](C)CCCCO[C@H]1CN(C)S(=O)(=O)c1ccc(F)cc1`, the Potency was 1590 nM (active).

On to `C[C@@H]1CN(CCO[Si](C)(C)C(C)(C)C)C(=O)c2cc(NC(=O)Nc3ccccc3)ccc2O[C@@H](C)CCCCO[C@H]1CN(C)S(=O)(=O)c1ccc(F)cc1`, for which the Potency is 56.5 nM (active).

For the origin of these results see PubChem BioAssay AID504608 (National Center for Advancing Translational Sciences (NCATS), 2011).
